According to PubChem BioAssay (Tox21):
“And” between values parts separate entries of the source, which are not always exact repeats. Equal entries are not always repeated. Records with an inconclusive call do not appear. Where a call stands in place of a potency, no number is given. The source made the active and inactive calls. Calls follow the shape of the dose curve; as a rule, active = well fitted cell-killing curve with a large enough effect in the repeat runs; inconclusive = weak or mixed curves, or effect the other way; inactive = flat fitted curve, though single readings scatter.

Test: qHTS assay to identify small molecule agonists of the constitutive androstane receptor (CAR) signaling pathway - cell viability counter screen (AID 1224836); also: nearly all actives have a fitted effect of over 45% in size
Details: HepG2-CYP2B6-hCAR viability, CellTiter-Fluor, 23 h, PK11195 added to every well; series mostly up to 92.4 µM
Source text: U.S. Tox21 Program National Center for Advancing Translational Sciences [NCATS] NIH Chemical Genomics Center [NCGC] U.S. Environmental Protection Agency [EPA] National Institutes of Environmental Health Sciences [NIEHS] National Toxicology Program [NTP] U.S. Food and Drug Administration [FDA] Tox21 Assay Overview: The constitutive androstane receptor (CAR) is a nuclear receptor which regulates multiple drug metabolizing enzymes (DMEs) and transporters. Activating CAR will generally increase the transcription and subsequent translation of CYP2B6 and CYP3A4. These two DMEs represent about 50% of the drug metabolizing potential in the body. […] Recently, there have also been studies performed indicating CARs role in energy metabolism and cancer therapy. Therefore, inducing CARs activity could have a potential effect on diabetes and cancer. Identifying environmental toxins and compounds which modulate CAR, through the use of the Tox21 10K compound collection, will be an important step in determining the toxicity and potential therapeutic effects these factors will have on the human body. To differentiate true CAR agonists from cytotoxic substances, the assay is multiplexed with a cell viability assay.
Tox21 Assay Protocol Summary: A double-stable (hCAR and CYP2B6-2.2kb) transfected cell line, derived from human hepatoma (HepG2) cells, was utilized for the duration of the quantitative high-throughput screens. The HepG2-CYP2B6-hCAR cells were dispensed at 2500 cells/4 uL/well in 1536-well white solid bottom plates using a Multidrop Combi. After the assay plates were incubated at 37 C/5% CO2 for 4 hrs, 23 nL of compounds at 15 concentrations (from 5-48 columns) or positive control (from 1 to 4 columns) were transferred to the assay plates using a Pintool station. One uL of PK11195 (final concentration = 0.75 uM) was added, using a Flying Reagent Dispenser, inside each well. After a 23 hr incubation period at 37 C/5% CO2, 1 uL of CellTiter-Fluor reagent was added into each well of the assay plates using a Flying Reagent Dispenser. The fluorescence intensity in the plates was then measured using a ViewLux plate reader.
Potency is read from the fitted curve at half-maximal effect.

SMILES | Potency
CNC(=O)O/N=C(\C)C(C)S(C)(=O)=O (stereo not given) | inactive
CCn1cc[n+](C)c1 (tested in a mixture with another compound) | inactive
O=[N+]([O-])C(Br)Br | inactive
CCCCc1ccccc1 | inactive
CCOP(=S)(OCC)SC(CCl)N1C(=O)c2ccccc2C1=O (stereo not given) | inactive
C[C@]12Cc3cn[nH]c3C[C@@H]1CC[C@@H]1[C@@H]2CC[C@@]2(C)[C@H]1CC[C@]2(C)O | inactive
Cc1cc2c3c(c1)C(c1ccccc1)=N[C@@H](NC(=O)c1ccncc1)C(=O)N3CC2 | inactive
Clc1ccc(C(Cl)(Cl)Cl)cc1Cl | inactive
Oc1ccc([C@H]2CNCc3c2ccc(O)c3O)cc1O | inactive
C[C@]12C/C(=C/O)C(=O)C[C@@H]1CC[C@@H]1[C@@H]2CC[C@@]2(C)[C@H]1CC[C@]2(C)O | inactive
C#CCC1=C(C)C(OC(=O)C2C(C=C(C)C)C2(C)C)CC1=O (stereo not given) | inactive
[O]=[Cr](=[O])([OH])[O][Cr](=[O])(=[O])[OH] | 15.5 µM (active) and 15.3 µM (active)
Nc1nc(N)nc(Cl)n1 | inactive
CC(C)(C)c1ccc(OP(=O)(Oc2ccccc2)Oc2ccccc2)cc1 | inactive
BrCCCBr | inactive
OCC(Br)CBr (stereo not given) | inactive
[Cl][Hg][c]1ccccc1 | 6.86 µM (active)
CCOC(=O)CCN(SN(C)C(=O)Oc1cccc2c1OC(C)(C)C2)C(C)C | inactive
CCC1COC(Cn2cncn2)(c2ccc(Cl)cc2Cl)O1 (stereo not given) | inactive
CC(C)N(C(=O)SC/C(Cl)=C/Cl)C(C)C | inactive

SMILES | Potency
CC(=O)[O-].CC(=O)[O-].O.O.O.[Pb+2] | inactive
Cc1cccc(Cc2cnc[nH]2)c1C | inactive
C[C@]12CC[C@H]3[C@@H](CCC4=CC(=O)CC[C@@H]43)[C@@H]1CC[C@@H]2OC(=O)CCc1ccco1 | inactive
CCN(CC)C(=O)N[C@@H]1C=C2c3cccc4[nH]cc(c34)C[C@@H]2N(C)C1 | inactive
C[N+]1(C)[C@@H]2CC[C@H]1CC(OC(=O)C(CO)c1ccccc1)C2 (stereo not given in full) | inactive
CCN(CC)C(=S)S | 54.9 µM (active) and 12.1 µM (active) and 19.3 µM (active)
O=S(=O)(NS(=O)(=O)C(F)(F)F)C(F)(F)F | 24.3 µM (active)
COc1ccc2c3c1O[C@H]1[C@H](O)CC[C@H]4[C@@H](C2)N(C)CC[C@@]341 | inactive
O=P(Cl)(Cl)Cl | inactive
CCCCC(CC)COC(=O)c1ccccc1C(=O)OCC(CC)CCCC (stereo not given) | inactive
C#CCO | inactive
O=c1[nH]c(Cl)c(Cl)cc1Cl | inactive
O=c1[nH]c2cc(Cl)ccc2n1C1CCNCC1 | inactive
[Cl-].[Cl-].[Cl-].[Yb+3] | inactive
CCC(C)Nc1c([N+](=O)[O-])cc(C(C)(C)C)cc1[N+](=O)[O-] (stereo not given) | inactive
Brc1ccc(Oc2ccc(Br)cc2Br)c(Br)c1 | inactive
COc1ccc2c(c1OC)C(=O)O[C@@H]2[C@H]1c2cc3c(cc2CCN1C)OCO3 | 7.62 µM (active)
C=Cc1cccc(CCl)c1 | inactive
CN1C(=O)[C@@H](NC(=O)c2cc3ccccc3[nH]2)N=C(c2ccccc2)c2ccccc21 | inactive
Brc1cccc(-c2ccccc2)c1 | inactive
